Data taken from PubChem BioAssay AID1159580 (chemical genetic matrix, 2015).
Among all 5,500 compounds or so, about 2,000 (36%) were called active. Inconclusive results (about 18%) are left out. Cut-off read from the data, not from the text of the source: active = normalized growth mostly below about 0.91 (no sharp cut-off); inconclusive = no clear call, values can overlap the other calls; inactive = mostly above about 0.92. Some of the results follow.

Test: chemical genetic growth profiling, strain panel (AID 1159580);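 note: tested at 20 µM; growth read once vehicle control cultures reached saturation at 30 °C; 1 = growth at the plate median or of vehicle wells; lower values mean less growth of the strain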
Details: growth OD
[1] = S. cerevisiae deletion strains, locus YAL013W, strain DEP1, hits give low values
[2] = S. cerevisiae deletion strains, locus YBR229C, strain ROT2, hits give low values
[3] = S. cerevisiae deletion strains, locus YDL101C, strain DUN1, hits give low values
[4] = S. cerevisiae deletion strains, locus YDR150W, strain NUM1, hits give low values
[5] = S. cerevisiae deletion strains, locus YEL061C, strain CIN8, hits give low values
[6] = S. cerevisiae deletion strains, locus YGR078C, strain PAC10, hits give low values
[7] = S. cerevisiae deletion strains, locus YGR229C, strain SMI1, hits give low values
[8] = S. cerevisiae deletion strains, locus YHR030C, strain SLT2, hits give low values
[9] = S. cerevisiae deletion strains, locus YHR087W, strain rtc3, hits give low values
[10] = S. cerevisiae deletion strains, locus YJL187C, strain SWE1, hits give low values
[11] = S. cerevisiae deletion strains, locus YJR043C, strain POL32, hits give low values
[12] = S. cerevisiae deletion strains, locus YJR075W, strain HOC1, hits give low values
[13] = S. cerevisiae deletion strains, locus YLR039C, strain RIC1, hits give low values
[14] = S. cerevisiae deletion strains, locus YLR058C, strain SHM2 (second series), hits give low values
[15] = S. cerevisiae deletion strains, locus YLR085C, strain ARP6, hits give low values
[16] = S. cerevisiae deletion strains, locus YLR262C, strain YPT6, hits give low values
[17] = S. cerevisiae deletion strains, locus YML094W, strain GIM5, hits give low values
[18] = S. cerevisiae deletion strains, locus YMR219W, strain ESC1, hits give low values
[19] = S. cerevisiae deletion strains, locus YNL153C, strain GIM3, hits give low values
[20] = S. cerevisiae deletion strains, locus YNL298W, strain CLA4 (second series), hits give low values
[21] = S. cerevisiae deletion strains, locus YNL322C, strain KRE1, hits give low values
[22] = S. cerevisiae deletion strains, locus YNR030W, strain Alg12, hits give low values
[23] = S. cerevisiae deletion strains, locus YPL055C, strain LGE1, hits give low values
[24] = S. cerevisiae deletion strains, locus YPL241C, strain CIN2, hits give low values
[25] = S. cerevisiae deletion strains, locus YPR135W, strain CTF4, hits give low values

Measured: normalized growth

O=C(COC(=O)c1ccccc1Nc1ccccc1)c1ccc(Cl)cc1
inactive: [1] 0.978 | [2] 0.99 | S. cerevisiae deletion strains, locus YCL061C, strain MRC1, hits give low values 0.993 | [3] 0.986 | [4] 0.9 | [5] 0.993 | [6] 0.982 | [7] 0.98 | [8] 1.01 | [9] 0.974 | [10] 0.997 | [11] 0.98 | [12] 1 | S. cerevisiae deletion strains, locus YKL190W, strain CNB1, hits give low values 0.988 | [13] 0.944 | [14] 0.992 | [15] 1.02 | [16] 0.987 | [17] 0.956 | [18] 0.988 | S. cerevisiae deletion strains, locus YMR263W, strain SAP30, hits give low values 0.927 | S. cerevisiae deletion strains, locus YMR307W, strain GAS1, hits give low values 0.987 | [19] 0.993 | [20] 1 | [21] 0.966 | [22] 0.99 | S. cerevisiae deletion strains, locus YOL006C, strain TOP1, hits give low values 0.964 | [23] 0.921 | [24] 0.9 | [25] 1.01 | S. cerevisiae strains, strain wild type, hits give low values 0.985

O=C(/C=N\Nc1ccccc1)Nc1ccccc1C(=O)O
active: [6] 0.92 | [13] 0.297 | [15] 0.666 | [16] 0.242 | [24] 0.792
inactive: [1] 0.975 | [2] 0.98 | [3] 0.99 | S. cerevisiae deletion strains, locus YDL134C, strain PPH21, hits give low values 0.99 | [4] 0.883 | [5] 0.986 | [7] 1.02 | [8] 0.716 | [9] 0.92 | [10] 0.983 | [11] 0.989 | [12] 0.953 | [14] 0.97 | [17] 0.922 | [18] 0.976 | [19] 0.965 | [20] 0.93 | [21] 0.982 | [22] 0.958 | [23] 0.86 | [25] 0.812
